Results published in the OligoGym collection.

Biological target: CTLA4
Experiment: pooled miR-30 sensor sort-seq; sequence = guide strand
Details: shRNA
Note: reference of the scale not given here.

Sequence	sensor-assay potency score (higher = more potent)
TTTCACATTCTGGCTCTGTTGG	-0.615
TCATCTAGGAAGGTCAACTCAT	-0.426
TAAATCTGGGTTCCGTTGCCTA	-0.995
TTGGATAGTGAGGTTCACTTGA	0.333
TTACATAAATCTGGGTTCCGTT	-0.355
TTGCTTTTCACATTCTGGCTCT	0.296
TTTTCTTTAGCAATTACATAAA	-1.29
TTTTGCTCAAAGAAACAGCTGT	0.613
TTTAGCAATTACATAAATCTGG	0.216
TTTTCTTTAGCATTTTGCTCAA	-0.539

Biological target: CTNNAL1
Experiment: as above
Details: shRNA

Sequence	sensor-assay potency score (higher = more potent)
TAGTTGATGAATTAAATCCTGG	-0.667
TTATTTGTAACTGAGACCCATC	-0.547
ATTTTGTCTATCTCCACTCAGA	-0.843
TTTCTTGATGTTATTATCTGTT	-0.648
TTCATTTCCAAATTGACTGAAT	0.0043
TCGACAGGTCTCAACAAGCTGC	-0.481
TTCATTAAGACTGTGACTGATT	0.0876
TTGTAACTGAGACCCATCCGTT	-0.457
TTCAGCAGCAGAAATTATCTGT	0.229
TTGTTTTCTTGCTTTGAGCTTG	0.085
TTGAACACTGGAAGTAAGCTTT	0.00936
TTGTCTTCGTAATACACTTGTC	-0.611
